From PubChem BioAssay AID1347416 (National Center for Advancing Translational Sciences (NCATS), 2020) come the findings set out here.

Structures are written as SMILES. The campaign covered roughly 4,100 compounds. About 1,600 (39%) were called active. Not shown: some 25% with an inconclusive outcome. Calls follow the shape of the dose curve; as a rule, active = well fitted inhibition curve with a large enough effect; inconclusive = small, poorly fitted or top-dose-only effect; inactive = no such curve, though single readings can be large or run the other way. The list shows a part of the results.
Potency is read from the fitted curve at half-maximal effect.

The nature of the assay: qHTS Validation assay for Inhibitors of Plasmodium falciparum Dd2 growth in vitro. Also: nearly all actives have a fitted effect of over 70% in size. The following applies: P. falciparum Dd2 in RBCs, SYBR Green growth, 72 h; series mostly up to 28.7 µM. From the text:
Malaria, a parasitic disease spread to humans through the bite of a Plasmodium infected Anopheles mosquito, continues to be a global health burden affecting millions of people, with an estimated 228 million cases and 405,000 deaths in 2018. Concerns about safety and limitations of current antimalarial treatments strongly emphasize the need to develop new therapeutic options. The scarce number of chemotypes and validated drug targets with efficacy against the liver stage, have hindered development of new antimalarials. To address this, a chemoprophylactic drug discovery effort was conducted through a combined phenotypic high-throughput asexual blood stage and liver stage screen, providing a robust foundation to identify liver-stage active lead chemotypes. Compounds were initially screened against Plasmodium falciparum Dd2 strain parasites using a in vitro SYBRGreen-1 based 72 hr proliferation assay to identify novel chemotypes to advance to liver stage assays. NIH/NCATS Early Translation Branch Assay Submitter (PI): Anton Simeonov Ph.D.
[…] Assay Protocol: PROTOCOL TABLE (as described by Inglese et al., 2007) SEQUENCE No. (e.g., 1, 2, 3, etc.); PARAMETER (e.g., Cells, Incubation, Reagent, etc.); VALUE; DESCRIPTION SEQUENCE, Parameter, Description 1; Reagent; 3 uL complete malaria growth medium, 1536 TC treated Black clear bottom plate 2; Controls; 23 nL positive control artesunate (300 nM final) to column 1; Neutral control DMSO to columns 2-4 3; Compound; 23 nL of compounds in dose response concentration (29 uM to 0.5 nM final) 4; Reagent; 5 uL malaria infected red blood cells (2.5% hematocrit final, 0.3% parasitemia 5; Time; 72 hours at 37C (5% O2, 5% CO2, 90% N2; 95% Rh) 6; Reagent; 2 uL lysis buffer/SYBRGreen-1, 25 sec shake immediately following dispense 7; Time; ~16 hours at 37C (5% O2, 5% CO2, 90% N2; 95% Rh) 8; Detector; EnVision (PerkinElmer) bottom read at 485/14nm excitation and 535/25 nm emission NOTES (numbers refer to sequence above): 1; Complete Malaria Growth Media: 1X RPMI-1640 w/L-glutamine, 5.5g/L Albumax II, 367 uM Hypoxanthine, 25 mM HEPES, 0.25% Sodium Bicarbonate, 35 uM Gentamicin sulfate 2; Controls were added using the Kalypsis Pintool (Wako USA) equipped with 1536 pinhead 3; Compounds were added in a 7-point, titration with a high final concentration of 29 uM by Pintool from seven inter-plate titrations of library plates and two DMSO control plates at the beginning and end (see Yasgar et al., 2008). 4; Red blood cells infected with Plasmodium falciparum Dd2 parasites were used. 6; Lysis buffer: 20 mM Tris-HCl, 10 mM EDTA, 0.16% Saponin, 1.6% Triton-X, 10X SYBR Green. REFERENCE: Inglese J, Shamu CE, Guy RK. 2007. Reporting data from high-throughput screening of small-molecule libraries. Nat Chem Biol. doi:10.1038/nchembio0807-438 Yasgar A, Shinn P, Jadhav A, Auld D, Michael S, Zheng W, Austin CP, Inglese J, Simeonov A. 2008. Compound Management for Quantitative High-Throughput Screening. J Lab Autom 13:79-89. doi:10.1016/j.jala.2007.12.004
In general terms: In qHTS, concentration-response curves come from the screen itself.
For the compound `Cc1ccc(Nc2cc(C)nn2-c2nc(C)cc(C)n2)cc1`, the Potency was 6.68 µM (active). Under `CCN(CC)c1ccc(C(=O)NCc2nnc3c(-c4nc(C(C)C)no4)cccn23)cc1` stands “inactive”.

Consider `Cc1onc(-c2ccc(Cl)cc2)c1-c1ccnn1S(=O)(=O)c1cccc(C(F)(F)F)c1`, for which the Potency was 4.73 µM (active). With `COc1cc2nc(NCc3ccc(C)cc3)n3nc(-c4ccccc4)nc3c2cc1OC` the figure was 0.266 µM (active); with `CC1CCc2cc(F)ccc2N1C(=O)CSc1nnc2c(n1)[nH]c1ccc(F)cc12` (configuration not stated), 8.41 µM (active). Under `CCc1cc2c(=O)c(-c3cnn(-c4ccccc4)c3)c(C)oc2c(CN2CCCCC2)c1O` stands 1.33 µM (active); under `CCC1Oc2ccc(NC(=O)COC)cc2CN(Cc2ccc(F)cc2)C1=O` (configuration not stated), “inactive”. With `CCN1C(=O)C2(CCN(S(=O)(=O)c3ccc(Cl)cc3C)CC2)c2ccccc21` the figure was 5.31 µM (active). Turning to `CCOC(=O)c1ccc2c(c1)N(C(CC)C(=O)Nc1ccccc1OC)C(=O)c1ccccc1S2` (configuration not stated), the Potency was 9.44 µM (active).

As to `CNC(=O)[C@H]1C[C@H](Oc2ccccc2)CN1Cc1c[nH]c2ccc(OC)cc12`, the Potency entry is “inactive”. Under `CCOc1ccccc1NC(=O)c1c(NC(=O)COc2ccccc2)sc2c1CCCCC2` stands “inactive”; under `CCCNC(=O)N1CC[C@@H]2[C@H]1C(=O)N(c1cccc(F)c1)C(=O)N2Cc1cccs1`, “inactive”. On to `COc1cc2c3nnc(-c4ccc(F)cc4)c-3cn(Cc3ccccc3F)c2cc1OC`, for which the Potency is 3.76 µM (active). As for `CC(=O)Nc1ccc(CN2CC(N(C)c3ccccc3C)C2)cc1`, the Potency was 12.2 µM (active).

For the compound `COC1C(=O)N(c2cccc(F)c2)C12CCN(C(=O)c1cc3ccccc3[nH]1)CC2` (configuration not stated), the Potency entry is “inactive”. Under `COc1ccccc1CN1CCn2c(nn(-c3ccc([N+](=O)[O-])cc3)c2=O)C1` stands 5.96 µM (active); under `COCCn1cnc2ccc(-c3ccccc3)nc2c1=O`, “inactive”. Under `NC1CCCCN(C(=O)CCc2n[nH]c3c2CCCC3)C1` (configuration not stated) stands “inactive”; under `Cc1ccccc1CN1CCc2nc(C(=O)NCCOc3ccccc3)oc2CC1`, “inactive”.

Consider `CCCNCC(O)COc1ccccc1C(=O)CCc1ccccc1` (configuration not stated), for which the Potency is 0.842 µM (active). For the compound `COc1ccc(CCN(C)C(=S)Nc2cccc(C)c2)cc1OC`, the Potency was 2.11 µM (active).

Turning to `O=c1c2cc3c(cc2nc2sc(Nc4ccc(F)cc4F)nn12)OCO3`, the Potency result was “inactive”. For `CCN(CC)CCNC(=O)c1ccc(NC(=O)c2cn(-c3ccc(F)cc3)nc2-c2cccc(OC)c2)cc1`, the Potency was 9.44 µM (active). Under `CCC(C)c1ccc(NC(=O)c2cccnc2)cc1` (configuration not stated) stands “inactive”. On to `CC(C)c1ccc(CN2CCc3ncc(C(=O)NCCN4CCNC4=O)n3CC2)cc1`, for which the Potency result was “inactive”. Under `Cc1noc2c(NC3CCN(C)CC3)cc(-c3cccc(C(F)(F)F)c3)nc12` stands 13.7 µM (active). In the case of `COc1cc(OC)c(NC(=O)n2ncc3cc(Cl)ccc32)cc1Cl`, the Potency entry was “inactive”.
